The text below walks through data of the supplement of paper PMC6522484.

Assay [1] has as its system DLD1. Put plainly: cell viability (CellTiter-Glo) relative to plate median (fraction of plate median); higher = more viable cells. As to conditions: 5 µM; treatment time 24 h; reporter: 7TFP. In short, it runs like this: (§1)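 Library compounds were added at a final concentration of 5 µM for 24 h to colorectal cancer cells stably transduced with a lentiviral TCF/Wnt firefly luciferase reporter. Reported values are firefly luciferase or CellTiterGlo luminescence, normalised per well to the plate median. Each value averages two independent replicates.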
(Cellular ATP, detected with luciferase, serves as a proxy for viable cell number.)

The test system of another assay is HCT116. Described as above. As to conditions: 5 µM; treatment time 24 h; reporter: TCF4/Wnt. In short, it runs like this: as §1
Assay [2] concerns SW480. The assay is described as above. The settings on record: 5 µM; treatment time 24 h; reporter: 7TFP. The method, boiled down:
as §1

The subject of assay [3] is DLD1. Briefly: TCF/Wnt firefly luciferase reporter signal relative to plate median (fraction of plate median); higher = higher Wnt reporter signal. The settings on record: 5 µM; treatment time 24 h; reporter: 7TFP. In short, it runs like this: as §1
The test system of assay [4] is SW480. The description is as above. As to conditions: 5 µM; treatment time 24 h; reporter: 7TFP. The method, boiled down:
as §1

± gives the standard deviation of the averaged measurements.

Turning to `CO[C@H]1C[C@H](O[C@@H]2/C(C)=C/C[C@@H]3C[C@@H](C[C@]4(CC[C@H](C)[C@@H](C5CCCCC5)O4)O3)OC(=O)[C@@H]3C=C(C)/C(=N/O)[C@H]4OC/C(=C\C=C\[C@@H]2C)[C@]43O)O[C@@H](C)[C@@H]1O`, the cell viability worked out at 0.919 ± 0.021 in the assay on DLD1 [1], 0.962 ± 0.038 in the assay on HCT116 and 0.962 ± 0.037 in the assay with SW480 [2]. Moreover, the “TCF/Wnt firefly luciferase reporter signal” value is 1.05 ± 0.021 in the assay with DLD1 [3] and 1.08 ± 0.035 in the assay on SW480 [4].
For `CCOc1ccc(Cc2nccc3cc(OCC)c(OCC)cc23)cc1OCC`, in that order: 0.876 ± 0.016, 0.885 ± 0.056, 0.921 ± 0.0071, 0.99 ± 0.13 and 0.95 ± 0.099.
On the same counts, the results for `C[C@@H]1Cc2cc(O)cc(O)c2C(=O)O[C@H](C)CC(=O)O[C@H](CO)CC(=O)O[C@H](C)Cc2cc(O)cc(O)c2C(=O)O[C@H](C)CC(=O)O1` are 1.04 ± 0.11, 1.14 ± 0.035, 1.01 ± 0.062, 0.938 ± 0.028 and 1.05 ± 0.05.
With `COC(C)c1cccc2nc3c(C(=O)O)cccc3nc12` (stereo not given) [Saphenic acid methylether], the figures for the cell viability in the assay on DLD1 [1], in the assay with HCT116 and with SW480 [2] were 1.03 ± 0.052, 1.13 ± 0.028 and 1.04 ± 0.028, respectively. Moreover, the entries for the “TCF/Wnt firefly luciferase reporter signal” value in the assay with DLD1 [3] and with SW480 [4] were 0.907 ± 0.1 and 1.15 ± 0.14, respectively.
For `COc1ccc(-c2cc(=O)c3c(OC(C)=O)cc(OC(C)=O)cc3o2)cc1`, in that order: 1.04 ± 0.064, 1.07 ± 0.13, 1.17 ± 0.057, 1.09 and 1.21 ± 0.092.
As to `COc1cc2ccc(=O)oc2cc1O`, the cell viability was 1.09 ± 0.064 with DLD1 [1], 1.09 with HCT116 and 1.12 ± 0.085 with SW480 [2]. The “TCF/Wnt firefly luciferase reporter signal” value was 0.999 ± 0.059 in the assay on DLD1 [3] and 0.892 ± 0.12 with SW480 [4].
`COc1ccc2cc([C@H](C)CO)ccc2c1`: the cell viability came to 0.939 ± 0.0028 in the assay with DLD1 [1], 0.862 ± 0.17 in the assay with HCT116 and 0.9375 ± 0.0021 in the assay on SW480 [2]. Also, the “TCF/Wnt firefly luciferase reporter signal” value in the assay on DLD1 [3] came to 1.11 ± 0.035; in the assay on SW480 [4] it was 1.04 ± 0.05.
`Cc1cc(C2CCCCC2)n(O)c(=O)c1`: the figures for the cell viability with DLD1 [1], with HCT116 and in the assay on SW480 [2] were 1.02 ± 0.014, 0.454 ± 0.12 and 1.24 ± 0.18, respectively. The results for the “TCF/Wnt firefly luciferase reporter signal” value with DLD1 [3] and in the assay with SW480 [4] were 0.795 ± 0.077 and 1 ± 0.13, respectively.
With `C[C@@](Cc1ccc(O)c(O)c1)(NN)C(=O)O`, the results for the cell viability in the assay on DLD1 [1], in the assay on HCT116 and in the assay on SW480 [2] were 1.01 ± 0.015, 0.981 ± 0.098 and 1.02 ± 0.067, respectively. Moreover, the entries for the “TCF/Wnt firefly luciferase reporter signal” value with DLD1 [3] and in the assay on SW480 [4] were 0.8725 ± 0.005 and 0.95 ± 0.13, respectively.
Take `CC(C)C[C@@H](NC(=O)[C@H](C)NC(=O)CNC(=O)[C@@H](NC=O)C(C)C)C(=O)N[C@@H](C)C(=O)N[C@@H](C(=O)N[C@H](C(=O)N[C@H](C(=O)N[C@@H](Cc1c[nH]c2ccccc12)C(=O)N[C@H](CC(C)C)C(=O)N[C@@H](Cc1c[nH]c2ccccc12)C(=O)N[C@H](CC(C)C)C(=O)N[C@@H](Cc1c[nH]c2ccccc12)C(=O)N[C@H](CC(C)C)C(=O)N[C@@H](Cc1c[nH]c2ccccc12)C(=O)NCCO)C(C)C)C(C)C)C(C)C`: the cell viability in the assay on DLD1 [1] turned out to be 0.939 ± 0.13; in the assay on HCT116, 0.903 ± 0.061; with SW480 [2] it was 0.613 ± 0.072. The “TCF/Wnt firefly luciferase reporter signal” value is 0.885 ± 0.043 in the assay on DLD1 [3] and 0.488 ± 0.077 with SW480 [4].
For `COc1ccc(/C=C/C(=O)O)cc1OC`, in that order: 1.02 ± 0.045, 1.06 ± 0.16, 0.951 ± 0.083, 1.01 ± 0.021 and 0.984 ± 0.021.
On the same counts, the results for `CCn1cc(C(=O)O)c(=O)c2ccc(C)nc21` are 0.975 ± 0.16, 0.9905 ± 0.0078, 0.975 ± 0.016, 1.07 ± 0.12 and 1.02 ± 0.028.
With `CCCCOc1cc(CC2CNC(=O)N2)ccc1OC` (stereo not given), the values for the cell viability in the assay with DLD1 [1], in the assay on HCT116 and in the assay on SW480 [2] were 0.999 ± 0.016, 0.921 ± 0.081 and 0.912 ± 0.011, respectively. The “TCF/Wnt firefly luciferase reporter signal” value was found to be 1.015 ± 0.0071 in the assay on DLD1 [3] and 1.04 ± 0.19 in the assay on SW480 [4].
On the same counts, the results for `CC(=O)O[C@H]1CC[C@]2(C)C3=C(CC[C@H]2C1(C)C)[C@]1(C)CC[C@H]([C@H](C)CCC=C(C)C)[C@@]1(C)CC3` are 0.966 ± 0.036, 0.957 ± 0.055, 0.953 ± 0.034, 0.9 ± 0.098 and 0.958 ± 0.1.
As for `CN1CCC(=C2c3ccccc3CCc3sccc32)CC1`, the cell viability is 1.07 ± 0.014 in the assay on DLD1 [1], 1.14 ± 0.17 in the assay on HCT116 and 1.1 ± 0.064 with SW480 [2]. Also, the results for the “TCF/Wnt firefly luciferase reporter signal” value in the assay with DLD1 [3] and in the assay with SW480 [4] were 1.05 ± 0.11 and 0.934 ± 0.061, respectively.
On the same counts, the results for `CC(CCC(=O)O)C1CCC2C3CCC4CC(O)CCC4(C)C3C=CC12C` (stereo not given) are 1.03 ± 0.021, 0.943 ± 0.12, 1.005 ± 0.0071, 0.902 ± 0.071 and 0.964 ± 0.02.
On the same counts, the results for `Nc1c2c(nc3ccccc13)CCCC2` are 1.04, 0.997 ± 0.018, 0.946 ± 0.014, 0.999 ± 0.016 and 0.943 ± 0.015.
`OCC(S)CS` (stereo not given): the cell viability was 0.884 ± 0.063 in the assay with DLD1 [1], 0.956 ± 0.018 in the assay on HCT116 and 0.944 ± 0.032 in the assay with SW480 [2]. Moreover, the “TCF/Wnt firefly luciferase reporter signal” value in the assay on DLD1 [3] came to 0.921 ± 0.057; in the assay with SW480 [4], 0.936 ± 0.066.
On the same counts, the results for `CC[C@H](/C=C/[C@@H](C)[C@H]1CC[C@H]2[C@@H]3CCC4=CC(=O)CC[C@]4(C)[C@H]3CC[C@]12C)C(C)C` are 0.999 ± 0.087, 0.976 ± 0.18, 1.02 ± 0.041, 1.05 and 1.06 ± 0.028.
On the same counts, the results for `CC(=O)N(c1onc(C)c1C)S(=O)(=O)c1ccc(N)cc1` are 1.02 ± 0.034, 1.05 ± 0.19, 0.935 ± 0.06, 0.933 ± 0.0014 and 0.985 ± 0.021.
For `COC(=O)c1c(C)c2c(c(C)c1O)OC(=O)c1c(C)c(Cl)c(O)c(Cl)c1O2`, in that order: 0.994 ± 0.037, 0.865 ± 0.016, 0.9555 ± 0.0078, 0.895 ± 0.083 and 0.933 ± 0.057.
`O=c1c(O)c(-c2ccc(O)c(O)c2)oc2cc(O)cc(O)c12`: the cell viability in the assay on DLD1 [1] stood at 0.9445 ± 0.00071; in the assay on HCT116, 0.9265 ± 0.0021; in the assay with SW480 [2], 1 ± 0.036. For the same compound, the “TCF/Wnt firefly luciferase reporter signal” value in the assay with DLD1 [3] was 0.936 ± 0.062; in the assay on SW480 [4], 0.983 ± 0.067.
On the same counts, the results for `N=C(N)NC(=O)c1nc(Cl)c(N)nc1N` are 0.963 ± 0.067, 0.988 ± 0.046, 1.01 ± 0.057, 0.937 ± 0.024 and 1 ± 0.084.
On the same counts, the results for `O=c1c(O)c(-c2ccc(O)c(O)c2)oc2c(O[C@@H]3O[C@H](CO)[C@@H](O)[C@H](O)[C@H]3O)c(O)cc(O)c12` are 0.99 ± 0.057, 0.905 ± 0.22, 0.976 ± 0.033, 1.1 ± 0.078 and 0.997 ± 0.061.
Consider `C/C=C1\[C@H]2C=C(C)C[C@]1(N)c1ccc(=O)[nH]c1C2`, for which the cell viability in the assay with DLD1 [1] is 0.965 ± 0.064; with HCT116, 0.952 ± 0.016; in the assay with SW480 [2] it was 1.02 ± 0.014. For the same compound, the figures for the “TCF/Wnt firefly luciferase reporter signal” value in the assay with DLD1 [3] and in the assay on SW480 [4] were 1.1 ± 0.17 and 1 ± 0.16, respectively.
For `CO[C@@]1(NC(=O)CSCC#N)C(=O)N2C(C(=O)O)=C(CSc3nnnn3C)CS[C@@H]21`, in that order: 0.998 ± 0.031, 1.11 ± 0.057, 0.9035 ± 0.0021, 0.928 ± 0.023 and 1.02.
Consider `CC(=O)c1cc(CC=C(C)C)c(O)c(CC=C(C)C)c1`, for which the cell viability turned out to be 1.05 ± 0.014 in the assay on DLD1 [1], 1.02 ± 0.035 in the assay on HCT116 and 0.95 ± 0.011 in the assay with SW480 [2]. Also, the “TCF/Wnt firefly luciferase reporter signal” value is 1.08 ± 0.15 with DLD1 [3] and 1.14 ± 0.064 with SW480 [4].
On to `CCCN(CCC)C(=O)C(CCC(=O)O)NC(=O)c1ccccc1` (stereo not given), for which the cell viability in the assay on DLD1 [1] was determined as 0.921 ± 0.057; in the assay on HCT116, 1.06 ± 0.035; in the assay on SW480 [2], 0.904 ± 0.024. Besides, the “TCF/Wnt firefly luciferase reporter signal” value in the assay with DLD1 [3] was found to be 1.01 ± 0.024; with SW480 [4] it was 1.06 ± 0.05.
For `CC1(C)C(=O)C=C[C@]2(C)[C@H]3CC[C@@]4(C)[C@H](c5ccoc5)OC(=O)[C@H]5O[C@]54[C@]3(C)C(=O)C[C@@H]12`, the values for the cell viability in the assay on DLD1 [1], with HCT116 and in the assay with SW480 [2] were 1.02, 0.974 ± 0.023 and 0.97 ± 0.033, respectively. Moreover, the “TCF/Wnt firefly luciferase reporter signal” value with DLD1 [3] was 0.871 ± 0.093; in the assay with SW480 [4], 0.978 ± 0.025.
On to `CC1=C(/C=C/C(C)=C/C=C/C(C)=C/CO)C(C)(C)CCC1`, for which the cell viability in the assay on DLD1 [1] came to 0.974 ± 0.079; in the assay with HCT116, 1.15 ± 0.042; in the assay with SW480 [2] it was 1.04 ± 0.042. In addition, the entries for the “TCF/Wnt firefly luciferase reporter signal” value in the assay on DLD1 [3] and in the assay with SW480 [4] were 1.14 ± 0.042 and 1.04 ± 0.057, respectively.
